According to PubChem BioAssay (NCATS):
Records with an inconclusive call do not appear. Calls of active or inactive are those of the source. Calls follow the shape of the dose curve; as a rule, active = well fitted inhibition curve with a large enough effect; inconclusive = small, poorly fitted or top-dose-only effect; inactive = flat fitted curve, though single readings scatter.
% is scaled to controls: 0 for no effect and ±100 for the full control effect; potency is read from the fitted curve at half-maximal effect.

What follows are compounds tested on HEK293 (assay: Cytotoxic Profiling of Annotated Libraries Using Quantitative High-Throughput Screening (AID 1296008; also: nearly all actives have a fitted effect of over 60% in size)). Details: Five cell lines viability, CellTiter-Glo ATP luminescence, 48-72 h; max response: stronger effect = lower value.
In short: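 Cells exposed to compounds for 48 or 72 hr at 37 degrees Celsius. Viability read as ATP-coupled luminescence with CellTiter-Glo after 10 min at room temperature.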
For `CCC1NC(=O)C2C(Cl)C(Cl)CN2C(=O)C(C(C)O)NC(=O)CC(c2ccccc2)NC(=O)C(CO)NC1=O` (configuration not stated), the max response was -1.23% (inactive). With `COC(=O)C1(C)CCC(=O)C2(C)c3c(O)cc(C(C)C)cc3C(O)C(OC(C)=O)C12` (configuration not stated) the max response was -0.554% (inactive). For `C=C(C)[C@H]1O[C@H]2CC[C@@]3(C)[C@@](O)(CC[C@H]4[C@@H]5OC(C)(C)[C@H]6C[C@@H]7C(=C)Cc8c(Cl)cc9[nH]c(c5c9c8[C@@]76O)[C@@]43C)[C@]23O[C@@H]3[C@H]1O`, the outcome was “inactive”. With `C[C@@H]1C(=O)O[C@H]2[C@H](O)[C@@]34[C@@H]5OC(=O)[C@@]3(O[C@@H]3OC(=O)[C@@H](O)[C@@]34[C@H](C(C)(C)C)[C@H]5O)[C@@]12O` the max response was -8.33% (inactive). For `CCc1c(C(=O)C(N)=O)c2c(OCC(=O)OC)cccc2n1Cc1ccccc1`, the outcome was “inactive”. In the case of `COc1cc(CCNCc2ccccc2O)c(OC)cc1C#N`, the max response is reported as 2.88% (inactive). For `C=CC(C)(O)CC/C=C(\C)C(=O)O[C@H]1[C@H](O)[C@@H](CO)O[C@@H](OC(=O)[C@]23CCC(C)(C)CC2C2=CCC4[C@@]5(C)CC[C@H](O[C@@H]6O[C@H](CO[C@@H]7OC[C@H](O)[C@H](O)[C@H]7O[C@@H]7OC[C@@H](O)[C@H](O)[C@H]7O)[C@@H](O)[C@H](O)[C@H]6O)C(C)(C)C5CC[C@@]4(C)[C@]2(C)CC3)[C@@H]1OC1OC(C)C(O[C@@H]2OC[C@@H](O)[C@H](O[C@@H]3OC[C@@H](O)[C@H](O)[C@H]3O)[C@H]2O)C(O)C1O` (some centres not stated), the max response was 0.313% (inactive). For `Cc1cccc(NC(=O)N[C@@H]2N=C(c3ccccc3)c3ccccc3N(C)C2=O)c1`, the max response was -5.08% (inactive). With `COC(=O)N1CCN(C(=O)Cc2ccc(Cl)c(Cl)c2)[C@@H](CN2CCCC2)C1` the max response was -9.31% (inactive). In the case of `CC(N)Cc1c[nH]c2ccccc12` (configuration not stated), the outcome is reported as “inactive”. `COC(=O)C1(C)CCC(O)C2(C)c3cc(O)c(C(C)C)cc3C(O)C(OC(C)=O)C12` (configuration not stated) was tested, and the max response was 3.05% (inactive). For `C=C(CO)C(=O)O[C@H]1C/C(C)=C/CC/C(CO)=C/[C@H]2OC(=O)C(=C)[C@H]12`, the max response was -5.5% (inactive). With `C/C=C(\C)C(=O)OC1C(C)OC(OC2C(C)OC(OC3CCC4(C)C(=CCC5C4CCC4(C)C(C(C)OC6OC(COC7OC(CO)C(O)C(O)C7O)C(O)C(O)C6O)CCC54O)C3)CC2OC)C(O)C1OC` (configuration not stated) the max response was -2.95% (inactive). With `CN1C(=O)c2ccccc2NC(=O)[C@]12O[C@@H]2c1ccccc1` the outcome was “inactive”. In the case of `CN1[C@@H]2CC[C@H]1CC(OC(=O)C1C=Nc3ccccc31)C2` (some centres not stated), the max response is reported as -5.26% (inactive). For `COC(=O)C1(C)CCC(O)C2(C)c3c(O)cc(C(C)C)cc3C(O)C(OC(C)=O)C12` (configuration not stated), the outcome was “inactive”. `COC1C(O)C(OC2CCC3(C=O)C(CCC4C3CCC3(C)C(C5=CC(=O)OC5)CCC43O)C2)OC(C)C1OC1OC(CO)C(O)C(O)C1O` (configuration not stated) was tested, and the Potency was 243 nM (active). For `CCCN1CCO[C@H]2c3cc(O)ccc3OC[C@@H]21`, the outcome was “inactive”. For `N#CC(OC1OC(COC2OC(CO)C(O)C(O)C2O)C(O)C(O)C1O)c1ccccc1` (configuration not stated), the outcome was “inactive”. In the case of `CC(=O)OC12C(O)C(C)C3(O)C4C=C(C)C(=O)C4CC(CO)=CC3C1C2(C)C` (configuration not stated), the max response is reported as -4.3% (inactive). In the case of `C[C@]12CC[C@H]3[C@@H]([C@H](O)CC4=CC(=O)CC[C@@]43C)[C@@H]1CC[C@@H]2O`, the max response is reported as -7.8% (inactive). In the case of `COc1c(C(C)C)cc2c(c1O)[C@@]1(C(=O)O)CCCC(C)(C)C1CC2` (some centres not stated), the outcome is reported as “inactive”. `Clc1ccc(N2C[C@H]3CC[C@@H](C2)N3)nn1` was tested, and the max response was 2.01% (inactive). With `CN1C(=O)N(c2ccc(C#N)c(C(F)(F)F)c2)C(=O)[C@]1(CO)c1ccccc1` the max response was -8.53% (inactive). In the case of `CC1=C2C(=O)C3[C@@H](CC=C4C[C@@H](O)CC[C@@]43C)[C@@H]2CC[C@]12O[C@@H]1C[C@H](C)CN[C@H]1[C@H]2C` (some centres not stated), the max response is reported as -3.9% (inactive). `C=C[C@H]1[C@H](O[C@@H]2O[C@H](CO)[C@@H](O)[C@H](O)[C@H]2O)OC=C2C(=O)OCC[C@H]21` was tested, and the outcome was “inactive”. `CC1=CC2/C=C(\C)CCC(O)C3OC(C)(C)OC3CC(=O)OC23C(=O)NC(CC(C)C)C3C1C` (configuration not stated) was tested, and the max response was 2.48% (inactive). `COc1cc2c(cc1OC)[C@@]13CCN4CC5=CCO[C@H]6CC(=O)N2[C@H]1[C@H]6[C@H]5C[C@H]43` was tested, and the max response was -25.1% (inactive). `CC1=C2C[C@H]3[C@@H](CC=C4C[C@@H](O)CC[C@@]43C)[C@@H]2CC[C@]12O[C@@H]1C[C@H](C)CN[C@H]1[C@H]2C` was tested, and the outcome was “inactive”. For `CCCCCCn1c(=O)c(C(=O)Nc2ccc(C(=O)OCCC)cc2)c(O)c2ccccc21`, the outcome was “inactive”. With `O=C(N1CCOCC1)N1CCN(c2ccc(Cl)cc2)CC1` the max response was -0.253% (inactive). For `Cc1cc(C(=O)CN2CCCC2)c(C)n1-c1ccc(F)cc1`, the max response was -9.04% (inactive). In the case of `CCC(C)(OC(C)=O)C(=O)O[C@H]1[C@H](OC(C)=O)C[C@@H]2[C@@](C)([C@@H]3C[C@H]4C=CO[C@H]4O3)[C@H](C)C[C@H](OC(C)=O)[C@@]2(COC(C)=O)[C@@]12CO2` (some centres not stated), the outcome is reported as “inactive”. In the case of `COC(=O)[C@@]12C(=O)C(C)C(=O)[C@]1(C)C(C)=C[C@H]1[C@]3(C=O)CC[C@H](OC(C)=O)C(C)(C)[C@H]3CC[C@@]12C` (some centres not stated), the outcome is reported as “inactive”. With `Cn1ncnc1COc1nn2c(-c3c(F)cccc3F)nnc2cc1C1CCC1` the outcome was “inactive”. In the case of `C=C1[C@@H]2CC[C@@]3(C)[C@H](c4ccoc4)OC(=O)C[C@]13O[C@H]1CC(=O)C(C)(C)[C@H](C(OC(C)=O)C(=O)OC)[C@]12C` (some centres not stated), the max response is reported as -1.58% (inactive). `COc1cc(C(=O)O[C@H]2[C@@H]3C=CO[C@@H](O[C@@H]4O[C@H](CO)[C@@H](O)[C@H](O)[C@H]4O)[C@@H]3[C@@]3(CO)O[C@@H]23)ccc1O` was tested, and the max response was 4.28% (inactive).
